High-throughput results deposited in PubChem BioAssay by National Center for Advancing Translational Sciences (NCATS).
Pf growth 96h – P. falciparum growth inhibition at 96 hours. AID 504834. 6.9% of 320,000 active. P. falciparum luciferase reporter growth, 96 h. Potency, µM (highest dose often 28.7 µM), for inactives: at the top dose activity change, negative = inhibition, usual class: inhibitors; also: potency is read from the fitted curve at half-maximal effect; % is scaled to controls: 0 for no effect and ±100 for the full control effect
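Readout is luminescence from an integrated firefly luciferase in P. falciparum. Red cells, 2% hematocrit and 0.05% parasitemia final, were cultured with compound through two parasite generations (96 hours) at 37 C, 5% CO2.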
Pf growth 48h – inhibits P. falciparum growth in the first generation, 48 h; P. falciparum luciferase growth in erythrocytes, 48 h; Potency, µM (top dose mostly 28.7 µM), inactives show at the highest dose activity change, negative = inhibition, most hits filed as inhibitors; 5.9% of 310,000 active; also: potency is read from the fitted curve at half-maximal effect; % is scaled to controls: 0 for no effect and ±100 for the full control effect
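Firefly luciferase activity from engineered P. falciparum reports growth; inhibitors lower the luminescent signal. Cultures contained 2% hematocrit erythrocytes at 0.1% final parasitemia.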
HCV inhibitor – blocks hepatitis C virus; Huh7.5.1 HCVcc-Cre infection, luciferase reporter, 44 h; Potency, µM (series often up to 41.8 µM), for inactives: at the highest dose activity change, negative = inhibition, most hits filed as inhibitors; 3.4% of 340,000 active; also: potency is read from the fitted curve at half-maximal effect; % is scaled to controls: 0 for no effect and ±100 for the full control effect
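Infectious HCVcc-Cre (~0.5 moi) was added to cells just after compound, with cells seeded 4 h earlier at 1,000 per well. Luciferase activity after 44 h culture reported infection; substrate was incubated 15 min at room temperature before reading.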
CHX counter – counter-screen for Shiga toxin inhibitors: cycloheximide protein synthesis inhibition. cell reporter, cycloheximide protein synthesis inhibition counterscreen. max response, %. 12% of 300,000 active. AID 2314; in the data active = max response mostly above about 13%, no sharp cut-off; inactive = mostly below about 14%; also: read at 38.3 µM for the half of the compounds with a filed dose; 0% is about no effect
Shiga toxin inh – inhibitors of Shiga toxin in Vero cells. Vero cells, Shiga toxin protein synthesis inhibition reporter. inhibition, % at 38.7 µM. 9.2% of 290,000 active; in the data active = inhibition mostly above about 28%, no sharp cut-off; inactive = mostly below about 43%; also: 0% is about no effect
HCMV inh – blocks human cytomegalovirus replication; 4.5% of 410,000 active; HFF cells, HCMV-luciferase reporter, 72 h; hits give low values; AID 1259415; activity change, negative = inhibition, % at 57.5 µM; in the data active = activity change below about -60%; inconclusive = no clear call, values can overlap the other calls; inactive = above about -39%; also: % is scaled to controls: 0 for no effect and ±100 for the full control effect
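Screen run at 2 compound doses on HFFs infected with reporter HCMV, MOI 1 PFU/cell. Luciferase activity from cell lysates at 72 h post infection gave inhibition relative to buffer-only and Salinomycin wells.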
The depositor's hits bear a star; u = inconclusive; x = no result given; + = active, no number; [ ] = remark or other dose. This is a sample that favours compounds with a hit; in the whole collection about 21% have one here. Unless noted, calls follow the shape of the dose curve; as a rule, active = well fitted inhibition curve with a large enough effect; inconclusive = small, poorly fitted or top-dose-only effect, or another doubt; inactive = no such curve, though single readings can be large or run the other way.

SMILES	Pf growth 96h	Pf growth 48h	HCV inhibitor	CHX counter	Shiga toxin inh	HCMV inh
O=C(Nc1ccc(Cl)cc1)Nc1nnc(-c2ccncc2)s1	u	17.4%	u	-0.5	-7.9	-66.7*
Cc1nn(C)cc1/C=N\NC(=O)c1csc2c1CCCC2	0.0%	-11.2%	2.7%	65.0*	65.5*	3.9
O=C1N[C@H](Cc2ccccc2)COC(=O)[C@@H](Cc2ccc(F)cc2)C/C=C\C[C@H]1CC(=O)N(CCO)Cc1ccccc1	x	x	u	x	x	-14.6
CN(C)c1ccc(/C=N/NC(=O)C(=O)/C=C2\NC3(CCCC3)Cc3ccccc32)cc1	2.62µM*	u	u	6.9	10.8	-62.8*
Cc1ccc(C)c(NC(=O)CCN2CCC(C)CC2)c1	5.22µM*	9.8%	3.1%	-2.0	-16.1	3.1
COc1ccc(-c2nnc(SCc3ccccc3F)o2)cc1OC	22.9%	46.9%	-36.9%	21.3	52.3*	-5.6
Cc1cccc(N2CCN(CCCNC(=O)c3nnc(Cc4c(F)cccc4Cl)o3)CC2C)c1 (centres undefined)	x	x	x	x	x	-25.8
CCOC(=O)c1c(NC(=O)c2nc(S(C)(=O)=O)ncc2Cl)sc(C(C)=O)c1C	x	x	x	x	x	-25.1
Cc1cccc(N2CCN(C(=O)c3cc(COc4ccc(F)c(F)c4)on3)CC2)n1	22.7%	26.5%	17.5%	40.1*	59.2	3.6
Cc1ccccc1CC(=O)Nc1ccc(C(=O)N2CCCC2)cc1	9.7%	-5.1%	-2.6%	25.3*	45.6	55.2
CC/C(=N\NC(=S)Nc1ccc(OC)cc1)c1ccc(OC(F)F)cc1	u	u	-7.8%	-4.1	-6.2	18.8
O=C(Nc1ccc(F)cc1)c1csc2c1CCCCC2	x	x	x	x	x	40.8
COC(=O)Cn1ncc(N2CC(C)OC(C)C2)c(Cl)c1=O (centres undefined)	41.9%	32.9%	7.1%	1.7	-13.8	-20.0
COC(=O)CN1C(=O)N/C(=C/c2ccccc2OC)C1=O	19.8%	-5.5%	0.9%	6.7	20.2	-0.9
CN1CCN(S(=O)(=O)c2ccc(Sc3nnc(-c4cccs4)n3-c3ccccc3)nc2)CC1	u	7.38µM*	u	-3.9	20.1	26.6
O=C(c1cn(-c2ccccc2)nc1-c1cccs1)N1CCN(c2ccccn2)CC1	x	-12.2%	u	15.9*	43.5*	-22.8
COc1ccc(C(=O)Nc2nc3ccc(S(=O)(=O)N4CCCC4)cc3s2)cc1	x	x	x	x	x	-5.0
CC(C)Cn1cnc2c1c(=O)n(CC(=O)O)c(=O)n2Cc1ccccc1	u	u	3.5%	9.9	-3.5	-3.0
Cc1cccc(OCc2nc(CC(=O)Nc3ccc(Cl)cc3)cs2)c1	x	x	x	x	x	-11.7
COc1cccc(NC(=O)/C(C#N)=C/c2c(C)n(Cc3ccc(Cl)cc3)c3ccccc23)c1	x	x	x	x	x	14.0
CCC1Cc2cc(O)ccc2C2=C1c1ccc(O)cc1CC2CC (centres undefined)	x	x	x	-8.2	-9.5	x
Cc1nc2ccc(Br)cn2c1C(=O)N/N=C\c1ccccc1Cl	3.29µM*	70.2%	-7.4%	-1.1	x	-19.1
O=C(CCc1ccccc1)Nc1cc2c(cc1Cl)OCCO2	250.9%	155.8%	3.2%	47.3*	80.0*	61.8
COCCNc1nc(-c2cc(C)n(CCc3ccc(OC)cc3)c2C)cs1	u	2.62µM*	-19.0%	-4.4	6.2	9.5
O=C(OCCc1ccccn1)c1cccc([N+](=O)[O-])c1	x	x	-2.2%	x	x	19.2
SMILES	Pf growth 96h	Pf growth 48h	HCV inhibitor	CHX counter	Shiga toxin inh	HCMV inh
COc1cc2ccccc2cc1C(=O)Nc1ccc(O)cc1	u	u	u	44.4*	62.8*	69.0
Cc1nnsc1S(=O)(=O)c1ccccc1	19.8%	-2.8%	2.2%	-3.7	-4.5	u
CN(C)S(=O)(=O)c1ccc(NC(=O)C2CCCN(C(=O)c3ccc(Cl)cc3)C2)cc1 (centres undefined)	u	-2.1%	u	-6.3	-8.7	u
O=C(Cn1sc2ccccc2c1=O)N1CCN(C(=O)c2ccco2)CC1	4.7%	u	-2.6%	15.1	9.7	-4.6
COc1ccc(C(=O)Nc2cc3c(cc2Cl)OCCCO3)cc1	198.9%	x	-25.5%	44.8*	93.6*	83.7
CCN(CC)S(=O)(=O)c1cc(NC(=O)C(C)N2CCN(Cc3ccc4c(c3)OCO4)CC2)ccc1C (centres undefined)	u	u	u	-3.0	1.9	-10.2
COc1ccc(OC)c(C2NC(=O)NC(C)=C2C(=O)OCc2ccccc2)c1 (centres undefined)	-9.3%	-21.2%	-19.6%	1.2	-15.5	28.0
COc1ccc(-c2nc3cnc(Nc4cccc(OC(F)(F)F)c4)cc3n2C)cc1OC	x	x	x	x	x	6.8
O=C(O)Cc1sc(Nc2ccccc2)nc1-c1ccc(Cl)cc1	112.2%	92.0%	17.4%	42.4*	119.5*	5.3
COc1cc(OC)cc(C(=O)N[C@H](C(=O)Nc2nc(-c3ccc(F)c(F)c3)cs2)C(C)C)c1	-49.5%[5.75 µM]	13.1µM*	u	3.4	-8.4	-22.7
CC(=O)Oc1ccc2c(C)c(CC(=O)N3CCN(C(=O)C4COc5ccccc5O4)CC3)c(=O)oc2c1C (centres undefined)	u	11.7µM*	-24.4%	10.4	-6.1	u
CCc1cc(C(=O)Nc2cc(S(=O)(=O)N(CC)CC)ccc2N2CCN(C)CC2)sc1C	2.62µM*	u	u	x	x	-7.5
CC(=O)Nc1ccc(NC(=O)CC(C)n2ccc(C)n2)cc1 (centres undefined)	x	x	x	x	x	-11.3
CCc1nc2ccc(C(=O)Nc3ccc(OC)c(OC)c3)cn2c1N(C)Cc1ccc(OC)cc1	x	x	x	x	x	50.1
Cc1cc(CNC(=O)C2CCC(=O)N(CCc3cccc(F)c3)C2)on1 (centres undefined)	13.1µM*	-2.0%	7.2%	-1.2	6.0	15.5
O=C(/C=C1\NC2(CCCC2)Cc2ccccc21)C(=O)N/N=C/c1ccccc1O	0.0%	0.0%	u	23.0*	31.4	-71.0*
